Results taken from PubChem BioAssay.
Where “and” joins values, the source holds several entries; their conditions need not be identical. Equal values may be shown once. Inconclusive results are not listed. Calls of active or inactive are those of the source. Unless noted, no cut-off is given here; in the data, nearly all actives have AC50 up to about 26 µM.

Legend:
[1] = P. berghei load reduction in hepatocytes – cell-based, HepG2, luciferase luminescence, HepG2 viability, primary screen (AID 624349; in the data active = parasite load remaining mostly below about 12%, no sharp cut-off; inactive = mostly above about 10%;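 note: 100% = mean of DMSO negative control wells on the same plate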); conditions: P. berghei liver stage in HepG2, luciferase luminescence, concentration not given here; parasite load remaining: stronger effect = lower value; viability: measured here: HepG2 viability without parasites
[2] = EMT-state selective cytotoxicity in co-culture – imaging, PC-3E GFP, TEM4-18 mCherry, primary screen (AID 1345086;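 active = compounds killing one labelled cell type while sparing the other, by normalised counts and ratio limits, not self-fluorescent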;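 for all read-outs here: cells exposed to compound for 72 h before imaging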;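 for red/green cell ratio (normalised): normalised mesenchymal count divided by normalised epithelial count so high means epithelial killing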); conditions: PC-3E GFP / TEM4-18 mCherry co-culture, imaging cell counts, at 1 µM; for red/green cell ratio (normalised): actives lie on both sides, counts scaled to control wells, 1 = unselective
[3] = viability loss in pontine glioma line – cell-based, SU-DIPG-XIII, MIPE4.0, CellTiter-Glo, qHTS, dose response (AID 1347061; cut-off not given, nearly all actives have AC50 up to about 37 µM;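 note: cells exposed to compound for 48 hours before readout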); conditions: CellTiter-Glo ATP luminescence
[4] = viability loss in pontine glioma line – cell-based, JHH-DIPG-1, MIPE4.0, CellTiter-Glo, qHTS, dose response (AID 1347062; cut-off not given, nearly all actives have AC50 up to about 27 µM;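 for AC50: cells exposed to compound for two days before readout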); conditions: JHH-DIPG-1 viability, CellTiter-Glo ATP luminescence
[5] = viability loss in pontine glioma line – cell-based, SU-DIPG-IV, MIPE4.0, CellTiter-Glo, qHTS, dose response (AID 1347063; cut-off not given, nearly all actives have AC50 up to about 30 µM;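 note: compound exposure lasted 48 hours before the viability readout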); conditions: CellTiter-Glo ATP luminescence
[6] = growth inhibition of DIPG cells – cell-based, MIPE4.0 library, CellTiter-Glo luminescence, qHTS (AID 1347066; cut-off not given, nearly all actives have AC50 up to about 30 µM;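 note: cells exposed to compound for 48 hours before readout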); conditions: SU-DIPG-VI viability, CellTiter-Glo ATP luminescence
[7] = viability loss with induced miR-34 in A549 – imaging, A549 dox-inducible miR-34, nuclei and caspase counts, primary screen (AID 1347080;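 active = compounds whose cell count with miR-34 switched on is under 0.7 times the count with it off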); conditions: A549 miR-34 inducible, Hoechst nuclei count, 48 h
[8] = biological target: Mitogen-activated protein kinase 7 (Homo sapiens) (UniProt Q13164); test: Gal4-ERK5 driven luciferase induction – cell-based, HTS, primary screen (AID 1508626;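 active = luciferase signal above three times the same-plate solvent-only control wells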;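 note: luciferase driven by Gal4-ERK5 fusion binding five Gal4 sites before minimal TATA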); conditions: HeLa Gal4-ERK5 transactivation, 18 h, at 5 µM, stronger effect = higher value
Mitogen-activated protein kinase 7 (Homo sapiens), sequence (Q13164 whole entry, looked up, the tested form may be a part): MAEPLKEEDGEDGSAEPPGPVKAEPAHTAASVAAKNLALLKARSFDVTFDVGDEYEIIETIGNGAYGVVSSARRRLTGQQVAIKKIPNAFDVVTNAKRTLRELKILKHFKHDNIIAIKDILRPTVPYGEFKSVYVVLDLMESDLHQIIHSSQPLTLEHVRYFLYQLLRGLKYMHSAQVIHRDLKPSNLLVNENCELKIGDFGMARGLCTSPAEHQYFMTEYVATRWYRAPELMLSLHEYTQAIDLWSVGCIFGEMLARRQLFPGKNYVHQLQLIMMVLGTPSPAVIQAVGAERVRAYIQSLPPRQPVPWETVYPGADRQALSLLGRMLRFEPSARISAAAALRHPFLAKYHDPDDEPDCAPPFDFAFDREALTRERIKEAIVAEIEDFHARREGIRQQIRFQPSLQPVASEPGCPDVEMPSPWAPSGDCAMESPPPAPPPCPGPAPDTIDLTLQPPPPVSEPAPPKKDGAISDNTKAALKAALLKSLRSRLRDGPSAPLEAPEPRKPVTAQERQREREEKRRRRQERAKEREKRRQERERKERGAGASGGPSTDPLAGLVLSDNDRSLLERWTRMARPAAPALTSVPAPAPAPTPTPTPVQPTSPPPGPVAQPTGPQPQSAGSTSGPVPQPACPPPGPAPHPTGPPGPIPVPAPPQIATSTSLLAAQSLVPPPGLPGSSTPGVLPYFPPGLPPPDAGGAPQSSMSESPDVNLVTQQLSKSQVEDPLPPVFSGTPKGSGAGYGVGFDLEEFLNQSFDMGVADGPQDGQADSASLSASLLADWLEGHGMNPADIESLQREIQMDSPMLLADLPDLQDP

[9] = viability loss in pontine glioma line – cell-based, SU-DIPG-XIII, MIPE5.0, CellTiter-Glo, qHTS, dose response (AID 1347064; cut-off not given, nearly all actives have AC50 up to about 23 µM;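 for AC50: cells exposed to compound for 48 hours before the viability read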); conditions: CellTiter-Glo ATP luminescence
[10] = viability loss in pontine glioma line – cell-based, SU-DIPG-XXV, MIPE5.0, CellTiter-Glo, qHTS, dose response (AID 1347065); conditions: CellTiter-Glo ATP luminescence;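 note: cells exposed to compound for 48 hours before ATP readout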
[11] = JHH-DIPG-1 glioma cell viability, MIPE5.0 library, CellTiter-Glo luminescence, qHTS (AID 1347067); conditions: JHH-DIPG-1 glioma viability, CellTiter-Glo ATP luminescence;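 note: cells exposed to compound for 48 hours before readout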
[12] = growth inhibition of DIPG cells – cell-based, MIPE5.0 library, qHTS (AID 1347068; cut-off not given, nearly all actives have IC50 up to about 30 µM;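 for IC50: cells exposed to compound for 48 hours before viability readout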); conditions: SU-DIPG-XXV viability
[13] = viability loss in pontine glioma line – cell-based, SU-DIPG-XVII, MIPE5.0, CellTiter-Glo, qHTS, dose response (AID 1347060); conditions: CellTiter-Glo ATP luminescence;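 for AC50: cells exposed to compound for 48 hours before viability readout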
[14] = MELAS cybrid and Rieske KO viability enhancers – cell-based, MELAS cybrids, Rieske KO mouse fibroblasts, CellTiter-Glo, primary screen (AID 1508586;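 active = mean z-score across replicates of 1.96 or higher in either the MELAS or the Rieske mutant cell line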;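 note: z relative to plate mean and SD of compound and empty wells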); conditions: low glucose
[15] = biological target: NAD(+) hydrolase SARM1 (Homo sapiens) (UniProt Q6SZW1); test: blocking NAD cleavage by SARM1 SAM-TIR – cell lysate, NAD-Glo luminescence (AID 1508614;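 active = compound whose remaining NAD level is above about 45 nM, limit read from the data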;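 note: higher remaining NAD means stronger inhibition of SARM1 NADase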); conditions: SAM-TIR HEK293T lysate NADase, at 1 µM, stronger effect = higher value
NAD(+) hydrolase SARM1 (Homo sapiens), sequence (Q6SZW1 whole entry, looked up): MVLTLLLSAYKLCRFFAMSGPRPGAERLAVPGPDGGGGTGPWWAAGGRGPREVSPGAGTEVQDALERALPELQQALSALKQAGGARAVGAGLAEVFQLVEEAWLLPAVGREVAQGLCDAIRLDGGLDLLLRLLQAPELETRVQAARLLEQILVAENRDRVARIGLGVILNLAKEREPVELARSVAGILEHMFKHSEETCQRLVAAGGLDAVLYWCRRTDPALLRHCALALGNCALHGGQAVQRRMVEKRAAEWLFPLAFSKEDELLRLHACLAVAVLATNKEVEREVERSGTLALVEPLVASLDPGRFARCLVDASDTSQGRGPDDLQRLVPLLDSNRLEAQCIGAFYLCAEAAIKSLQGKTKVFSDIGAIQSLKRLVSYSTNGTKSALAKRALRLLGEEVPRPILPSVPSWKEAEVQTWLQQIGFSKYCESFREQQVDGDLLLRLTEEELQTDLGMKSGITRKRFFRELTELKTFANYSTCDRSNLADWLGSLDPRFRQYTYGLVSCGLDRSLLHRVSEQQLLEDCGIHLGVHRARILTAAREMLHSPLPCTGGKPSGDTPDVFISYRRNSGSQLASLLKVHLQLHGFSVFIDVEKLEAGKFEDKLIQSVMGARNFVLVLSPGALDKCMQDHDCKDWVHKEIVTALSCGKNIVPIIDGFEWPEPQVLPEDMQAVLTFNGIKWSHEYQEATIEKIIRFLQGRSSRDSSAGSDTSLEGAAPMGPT

[16] = galactose survival enhancers in mitochondrial complex I cybrids – cell-based, galactose medium, ATP luminescence, primary screen (AID 1645843;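 active = z-score of at least 1.8 in each of two replicates, scored against plate mean and spread of sample wells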;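 note: positive z means more ATP and so rescue of galactose-driven cybrid death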); conditions: complex I mutant cybrid cells, 72 h, stronger effect = higher value
[17] = biological target: ATP-dependent translocase ABCB1 (Homo sapiens) (UniProt P08183); test: P-glycoprotein substrate transport blockade – cell-based (AID 377; in the data active = fluorescence slope change above about 50%); conditions: MDR1-expressing cells, fluorescent substrate accumulation slope; stronger effect = higher value; concentration not given here
ATP-dependent translocase ABCB1 (Homo sapiens), sequence (P08183 whole entry, looked up): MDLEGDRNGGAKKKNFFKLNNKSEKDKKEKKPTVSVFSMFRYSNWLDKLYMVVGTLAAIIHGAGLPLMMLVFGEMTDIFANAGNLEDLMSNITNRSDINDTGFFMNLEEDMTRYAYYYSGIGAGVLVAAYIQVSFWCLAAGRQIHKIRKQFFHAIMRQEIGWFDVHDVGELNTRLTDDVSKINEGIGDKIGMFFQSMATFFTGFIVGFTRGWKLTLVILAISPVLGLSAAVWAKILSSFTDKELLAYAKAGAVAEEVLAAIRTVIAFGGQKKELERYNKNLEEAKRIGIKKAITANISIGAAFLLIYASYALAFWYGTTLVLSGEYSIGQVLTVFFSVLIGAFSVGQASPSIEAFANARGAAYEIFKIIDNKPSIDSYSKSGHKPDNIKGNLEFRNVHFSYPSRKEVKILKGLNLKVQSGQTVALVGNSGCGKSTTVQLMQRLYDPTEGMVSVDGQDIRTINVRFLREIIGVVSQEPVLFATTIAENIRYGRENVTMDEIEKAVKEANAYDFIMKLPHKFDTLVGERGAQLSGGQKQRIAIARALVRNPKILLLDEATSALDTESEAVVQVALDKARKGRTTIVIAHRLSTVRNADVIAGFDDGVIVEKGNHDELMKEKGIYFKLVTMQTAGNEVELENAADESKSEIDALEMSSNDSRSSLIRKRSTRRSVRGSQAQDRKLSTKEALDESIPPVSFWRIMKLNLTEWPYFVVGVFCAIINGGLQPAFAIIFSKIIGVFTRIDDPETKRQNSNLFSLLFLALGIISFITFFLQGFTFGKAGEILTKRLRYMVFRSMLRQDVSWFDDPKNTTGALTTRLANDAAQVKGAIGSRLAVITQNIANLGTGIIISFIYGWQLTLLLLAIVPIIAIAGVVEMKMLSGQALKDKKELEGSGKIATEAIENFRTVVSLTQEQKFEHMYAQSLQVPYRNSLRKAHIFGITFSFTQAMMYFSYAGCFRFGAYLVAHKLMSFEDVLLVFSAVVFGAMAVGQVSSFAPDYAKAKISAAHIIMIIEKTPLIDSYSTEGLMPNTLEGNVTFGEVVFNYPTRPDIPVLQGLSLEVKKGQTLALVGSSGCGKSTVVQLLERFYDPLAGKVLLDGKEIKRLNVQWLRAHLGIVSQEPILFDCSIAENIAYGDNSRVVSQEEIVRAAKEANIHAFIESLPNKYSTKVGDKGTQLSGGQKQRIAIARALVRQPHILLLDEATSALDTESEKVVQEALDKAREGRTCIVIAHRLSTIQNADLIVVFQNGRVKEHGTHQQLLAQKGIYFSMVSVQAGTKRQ

[18] = compounds altering viability of human ES cells (AID 493140; call rule not given here;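 note: cells exposed to compounds for four days before counting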); conditions: human embryonic stem cell survival screen; stronger effect = higher value
[19] = compounds altering circadian rhythm period length – cell-based, LOPAC library, luminescence reporter (AID 2774; call rule not given here;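 note: values are relative to mean of DMSO wells on each plate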); conditions: circadian reporter cells, at 7 µM, actives lie on both sides
[20] = tested on: Hepatitis C virus NS3 helicase; test: blockers of NS3h binding to ssDNA – biochemical, fluorescence polarization, LOPAC1280 library, primary screen (AID 687035; in the data active = inhibition above about 37%); conditions: Purified HCV NS3 helicase, Cy5-dT15 ssDNA binding fluorescence polarization; stronger effect = higher value; concentration not given here
[21] = compounds altering Cy5-DNA-NS3h complex signal – biochemical, LOPAC1280, artefact control for HCV NS3 helicase inhibitor project (AID 687037; call rule not given here); conditions: Cy5-DNA-NS3h complex fluorescence interference counterscreen
[22] = tested on: Aerobactin synthetase IucA (Klebsiella pneumoniae); test: inhibition of K. pneumoniae IucA enzyme – biochemical, Tocris library, absorbance (AID 1345561; call rule not given here;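 note: 100% = enzyme without compound and 0% = no enzyme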); conditions: purified IucA enzyme assay, absorbance (OD) read-out; stronger effect = lower value;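 tested at 8 µM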
[23] = chitosan synthesis blockers in C. neoformans – flow cytometry, Cibacron Brilliant Red staining (AID 1347148; call rule not given here;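 note: compound exposure lasted three days at 37 degrees C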); conditions: Cryptococcus neoformans chitosan, stronger effect = lower value; at 10 µM unless noted
[24] = blockers of cellular phospholipid synthesis – cell-based, LOPAC library, screen 4, primary screen (AID 1347384; call rule not given here); conditions: animal cells, phospholipid biosynthesis inhibition screen; at 10 µM
[25] = measured here: epithelial PC-3E GFP cell survival
[26] = measured here: mesenchymal TEM4-18 mCherry cell survival
[27] = stronger effect = lower value, cell number ratio, induced over uninduced
[28] = measured here: relative caspase fold change +Dox/-Dox
[29] = measured here: total cells with miR-34 induction, stronger effect = lower value
[30] = measured here: total cells without miR-34 induction
[31] = MELAS cybrid survival, CellTiter-Glo 48 h, stronger effect = higher value
[32] = Rieske KO mouse fibroblast survival, CellTiter-Glo 72 h

SMILES: CN(C)CC[C@H](c1ccc(Cl)cc1)c1ccccn1
- parasite load remaining [1]: 101% (inactive) and 66.4% (inactive)
- viability [1]: 77.5% and 96.6%
- red/green cell ratio (normalised) [2]: 1.35 (inactive)
- normalised cell number [2, 25]: 0.95
- normalised cell number [2, 26]: 1.28
- outcome [3]: inactive
- outcome [4]: inactive
- outcome [5]: inactive
- outcome [6]: inactive
- fold change [7, 27]: 0.84 (inactive)
- fold change [7, 28]: 2.94
- cell count [7, 29]: 10500
- cell count [7, 30]: 12500
- luciferase signal [8]: 80 AU (inactive)

SMILES: COC1=C(OC)C(=O)C(C/C=C(\C)CC/C=C(\C)CC/C=C(\C)CC/C=C(/C)CC/C=C(\C)CC/C=C(\C)CC/C=C(\C)CC/C=C(\C)CC/C=C(\C)CCC=C(C)C)=C(C)C1=O
- red/green cell ratio (normalised) [2]: 1.1 (inactive)
- normalised cell number [2, 25]: 0.97
- normalised cell number [2, 26]: 1.06
- outcome [9]: inactive
- outcome [10]: inactive
- outcome [11]: inactive
- outcome [12]: inactive
- luciferase signal [8]: 80 AU (inactive)

SMILES: C[C@]12CCC3c4ccc(O)cc4CCC3C1CCC2=O (some centres not stated)
- parasite load remaining [1]: 83.7% (inactive) and 77.8% (inactive)
- viability [1]: 75.2% and 91.3%
- red/green cell ratio (normalised) [2]: 0.96 (inactive)
- normalised cell number [2, 25]: 1.03
- normalised cell number [2, 26]: 0.99
- outcome [13]: inactive
- outcome [3]: inactive
- outcome [5]: inactive
- outcome [10]: inactive
- outcome [6]: inactive
- outcome [11]: inactive
- outcome [12]: inactive
- fold change [7, 27]: 1.01 (inactive)
- fold change [7, 28]: 1.48
- cell count [7, 29]: 10400
- cell count [7, 30]: 10300

SMILES: N#CC(c1ccc(Cl)cc1)c1c(Cl)cc(-n2ncc(=O)[nH]c2=O)cc1Cl (configuration not stated)
- parasite load remaining [1]: 30.6% (inactive)
- viability [1]: 99%
- red/green cell ratio (normalised) [2]: 0.84 (inactive)
- normalised cell number [2, 25]: 1.03
- normalised cell number [2, 26]: 0.86
- AC50 [3]: 23.5 µM (active)
- outcome [9]: inactive
- AC50 [6]: 13.2 µM (active)
- outcome [11]: inactive
- fold change [7, 27]: 0.879 (inactive) and 0.842 (inactive)
- fold change [7, 28]: 1.15 and 1.36
- cell count [7, 29]: 7450 and 8470
- cell count [7, 30]: 8480 and 10000
- z-score [14, 31]: -0.404 (inactive) and -1.37 (inactive) and -0.711 (inactive)
- z-score [14, 32]: 0.144 and -0.703 and -0.429
- remaining NAD [15]: 10 nM (inactive)
- z-score [16]: -0.445 (inactive)

SMILES: OC[C@@H](O)[C@@H](O)[C@H](O)[C@@H](O)CO
- parasite load remaining [1]: 34.8% (inactive)
- viability [1]: 97.5%
- red/green cell ratio (normalised) [2]: 1.05 (inactive)
- normalised cell number [2, 25]: 1.02
- normalised cell number [2, 26]: 1.06
- outcome [13]: inactive
- outcome [3]: inactive
- outcome [4]: inactive
- outcome [9]: inactive
- outcome [10]: inactive
- outcome [6]: inactive
- outcome [11]: inactive
- outcome [12]: inactive
- fold change [7, 27]: 0.939 (inactive)
- fold change [7, 28]: 3.07
- cell count [7, 29]: 11500
- cell count [7, 30]: 12200
- remaining NAD [15]: 10 nM (inactive)

SMILES: O=C(O)CCCN1CCN([C@H](c2ccccc2)c2ccc(Cl)cc2)CC1
- red/green cell ratio (normalised) [2]: 0.97 (inactive)
- normalised cell number [2, 25]: 1.14
- normalised cell number [2, 26]: 1.11
- fold change [7, 27]: 0.876 (inactive)
- fold change [7, 28]: 0.778
- cell count [7, 29]: 8580
- cell count [7, 30]: 9800

SMILES: COc1ccc2nc3cc(Cl)ccc3c(Nc3cc(CN4CCCC4)c(O)c(CN4CCCC4)c3)c2n1
- red/green cell ratio (normalised) [2]: 1.19 (inactive)
- normalised cell number [2, 25]: 0.83
- normalised cell number [2, 26]: 0.98
- AC50 [13]: 9.34 µM (active)
- outcome [3]: inactive
- AC50 [4]: 20.9 µM (active)
- AC50 [9]: 13.2 µM (active)
- AC50 [10]: 7.42 µM (active)
- outcome [6]: inactive
- AC50 [11]: 11.8 µM (active)
- IC50 [12]: 10.5 µM (active)
- fold change [7, 27]: 1.01 (inactive)
- fold change [7, 28]: 0.832
- cell count [7, 29]: 2320
- cell count [7, 30]: 2290
- remaining NAD [15]: 10 nM (inactive)

SMILES: CC1(C)CCC[C@]2(C)[C@H]3CC(=O)O[C@]3(C)CC[C@@H]12
- red/green cell ratio (normalised) [2]: 1.09 (inactive)
- normalised cell number [2, 25]: 1.09
- normalised cell number [2, 26]: 1.19
- outcome [3]: inactive
- outcome [4]: inactive
- outcome [6]: inactive

SMILES: CN[C@@H]1[C@H](O[C@H]2[C@H](O[C@@H]3[C@@H](O)[C@H](O)[C@@H](N=C(N)N)[C@H](O)[C@H]3N=C(N)N)O[C@@H](C)[C@]2(O)C=O)O[C@@H](CO)[C@H](O)[C@H]1O
- fluorescence slope change [17]: 2.1% (inactive)
- survival [18]: 20.6 (inactive)
- parasite load remaining [1]: 51.2% (inactive) and 45.6% (inactive) and 35.8% (inactive)
- viability [1]: 118% and 97.5% and 75%
- red/green cell ratio (normalised) [2]: 0.77 (inactive)
- normalised cell number [2, 25]: 1.28
- normalised cell number [2, 26]: 0.98
- outcome [13]: inactive
- outcome [9]: inactive
- outcome [10]: inactive
- outcome [11]: inactive
- outcome [12]: inactive
- fold change [7, 27]: 0.935 (inactive) and 0.903 (inactive)
- fold change [7, 28]: 0.998 and 1.43
- cell count [7, 29]: 7810 and 9380
- cell count [7, 30]: 8360 and 10400
- z-score [14, 31]: -0.628 (inactive) and -0.564 (inactive)
- z-score [14, 32]: -0.384 and -1.54
- z-score [16]: -0.095 (inactive)

SMILES: CC(C)NC[C@H](O)COc1cccc2ccccc12
- period change [19]: 0.145 h (inactive)
- parasite load remaining [1]: 76% (inactive) and 69.1% (inactive) and 147% (inactive)
- viability [1]: 78.7% and 93.4% and 161%
- inhibition [20]: -3% (inactive)
- fluorescence ratio (interference) [21]: 1 (inactive)
- red/green cell ratio (normalised) [2]: 1.36 (inactive)
- normalised cell number [2, 25]: 1
- normalised cell number [2, 26]: 1.37
- remaining activity [22]: 97% (inactive)
- fold fluorescence [23]: 1.64 [at 192.8 µM] (inactive)
- outcome [24]: inactive
- z-score [14, 31]: -0.245 (inactive)
- z-score [14, 32]: -0.593
- z-score [16]: -0.055 (inactive) and 0.085 (inactive) and -0.035 (inactive)

SMILES: CSCC[C@H](NC(=O)[C@H](Cc1c[nH]c2ccccc12)NC(=O)[C@H](C)NC(=O)OC(C)(C)C)C(=O)N[C@@H](CC(=O)O)C(=O)N[C@@H](Cc1ccccc1)C(N)=O
- red/green cell ratio (normalised) [2]: 0.98 (inactive)
- normalised cell number [2, 25]: 1.15
- normalised cell number [2, 26]: 1.13
- fold change [7, 27]: 0.979 (inactive)
- fold change [7, 28]: 0.82
- cell count [7, 29]: 9410
- cell count [7, 30]: 9610
